Reference: the supplement of paper PMC6555819

What follows are sequences tested on VDR:RXRa (NR concentration 270 nM, RXRa partner concentration 90 nM) (assay: PBM binding z-score (relative to random genomic background probes); higher = stronger binding; sequences stand for … in GC…GCGATTGACAGCGTAGAATGAAGG).
Description: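 Protein-binding microarray (Agilent 4x180K custom design, double-stranded 60-nt probes: 5' GC cap, 34-nt variable region, 24-nt constant primer region; full probe sequence given). Purified or IVT nuclear receptor:RXRα heterodimers (3:1 NR:RXRα, mostly 270:90 nM) or homodimers were incubated for 1 h in PBS with 2% milk and no ligand, then detected with Alexa488 antibodies. Fluorescence from o1-orientation probes (~5 replicates averaged) was converted to z-scores against 500 random hg19 background probes. Variable regions are seed direct-repeat (DR0–DR5) sites, all their single-nucleotide variants and half-site ablations.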
Sequence ATCGAAAGGTCGTGACGTGAGTATACAGAAAGGC has a PBM binding z-score of 3.03. TCGAGTAGGTGACGGGGGCATTCAGGGATGAAGA gave a PBM binding z-score of 3.36. For TCGAGTAGGTTACGGGGGCATTCAGGGATGAAGA, the PBM binding z-score was 4. With CCTTACGGGTCGCTGACAGGTTATAGCATTTGGA the PBM binding z-score was 0.961. CCTTACGGGTCACTCCATGTTATAGCATCGGAGT was tested, and the PBM binding z-score was 3.02. With CCGAGTAGGTTACGAGGGGGGATTCAGTGCGAAT the PBM binding z-score was 3.17. Work on CAAACTAGGTCACCAGGACAGTGAAGAGGTTGGA yielded a PBM binding z-score of 2.3. For TTACCAAGGTGAAAGGTCGTTGAGGCACGCCTTG, the PBM binding z-score was 3.55. With CCTTACGGGTCACTTACAGGTTATAGCATTTGGA the PBM binding z-score was 3.6. CCGAGTAGGTTACGAGGGCGCATTCAGTGCGAAT gave a PBM binding z-score of 0.78. Sequence CCTACTGGGCCAAAGGTCATTGACTCCAATGCTC has a PBM binding z-score of 4.58. In the case of CCTACTGGGCCAAAGGTCATAGATTCCAATGCTC, the PBM binding z-score was 4.17. CCTAGCAGGCGAGGGTCACTCAAGCATTTCGCTT gave a PBM binding z-score of 1.59. In the case of CGAACTAGGTCAAAGGACAATGAAAGGCGACGTA, the PBM binding z-score was 1.73. With CCGACTGGGCCATTCAGAGGTCATTGATCATATG the PBM binding z-score was 3.7. For CCGAGTAGGATACGAGGGGGCATTCAGTGCGAAT, the PBM binding z-score was 3.32. Work on GCTGCTAGGTCAGGATGGTCAGCTAACGGGTACG yielded a PBM binding z-score of 0.56. Sequence CCTACTGGGCCAAGGTCTTTGATCAGTCAAAGCA has a PBM binding z-score of -0.509. GCATACGGGTCAAAGGTTATAGCATGAATAGAAT showed a PBM binding z-score of 5.37. CGAACTAGGTCACCAGGTCAGTGAAGAGGTTGGA showed a PBM binding z-score of 3.92. With CTATGTAGGTTAAGGGGGTCATTCGGTTTGAAAG the PBM binding z-score was 7.56. Sequence CTCGAAAGGTCGGTTGAGGTGACTATACGGATAA has a PBM binding z-score of 2.77. Work on TATACAGGATCAAAGGCCAGAGTACGAATGTCGA yielded a PBM binding z-score of 0.61. CGAACTAGGTCACCGGGACAGTGAAGAGGTTGGA showed a PBM binding z-score of 2.52. CGTCCAAGGTCCATGCTAGGTCAGTGAAAGCATT was tested, and the PBM binding z-score was 0.731. In the case of CCTACTGGGGCAAAGGTCATTGATTCCAATGCTC, the PBM binding z-score was 4.96. With CGAACTAGGTTACCAGGACAGTGAAGAGGTTGGA the PBM binding z-score was -0.164. Work on CTCGAAAGGTCGTGCTTAGGTGAGTATACCAAAC yielded a PBM binding z-score of 3.36. With ATATGTAGGTTAGGGTCATTTAGAAAGTAGGGAA the PBM binding z-score was 4.26. CGAACTAGGTCAAAGGGCAGTGAAAGGCGACGTA showed a PBM binding z-score of 2.63. Work on CCTTACGGGTCAAGGTTATATCACGGGTGGTACG yielded a PBM binding z-score of 3.49. In the case of ATATCTAGGTAAAAGTTCAGTGAATCCCGAGGAT, the PBM binding z-score was 1.59. Sequence AGTAGCAGGCCAAGGGTCACTCAAGATTAGTCCG has a PBM binding z-score of 2.94. For CAGACTAGGTCAAAGGTCAAAGTCGAGCCAACCA, the PBM binding z-score was 6.58. TCTAGTTGGTCAAAGGCCACACACTCGAAATGCG was tested, and the PBM binding z-score was 1.04. For CGAACTAGGTCAAAGGACAGTGGAAGGCGACGTA, the PBM binding z-score was 1.21. ATATGTAGGTTATCGGGTCATTCATTTTGCGCAT showed a PBM binding z-score of 3.52. TCTTGTTGATCAAAGGTTAAGAAAGCCGAAGCCT gave a PBM binding z-score of 1.56. ACTAGTTGGTCAGCTGAGGTCACACTCAATTCGG gave a PBM binding z-score of 4.54. ATCGAATGGTCGAGGTGAGTATAGAGAAAGGGAA gave a PBM binding z-score of -0.226.
